GDH-TPI counter = inhibits GDH-TPI coupling enzymes, artifact for Mtb FBA screen. GDH-TPI coupled enzyme counterscreen, NADH absorbance. 360,000 compounds, 1.2% hits. inhibition, % at 4.8 µM; in the data active = inhibition above about 30%;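 also: 0% = DMSO wells and 100% = wells lacking the enzyme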
Mtb FBA inh = inhibitors of M. tuberculosis fructose-bisphosphate aldolase; purified M. tuberculosis FBA, fluorescence read-out; inhibition, % at 1 µM; 360,000 compounds, 2.3% hits; P9WQA3; in the data active = inhibition above about 27%;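 also: 0% = vehicle and 100% = reference inhibitor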
Target sequence (P9WQA3 whole entry, looked up): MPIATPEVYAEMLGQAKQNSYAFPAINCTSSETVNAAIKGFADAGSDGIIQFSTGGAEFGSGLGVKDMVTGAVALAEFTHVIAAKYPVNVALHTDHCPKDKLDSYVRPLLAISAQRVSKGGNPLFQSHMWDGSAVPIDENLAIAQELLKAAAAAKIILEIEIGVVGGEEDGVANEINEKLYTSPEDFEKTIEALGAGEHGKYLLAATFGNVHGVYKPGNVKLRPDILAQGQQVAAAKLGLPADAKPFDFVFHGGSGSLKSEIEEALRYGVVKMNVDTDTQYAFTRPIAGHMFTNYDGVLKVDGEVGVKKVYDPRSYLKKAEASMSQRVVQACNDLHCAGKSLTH
Mtb UGM inh = Mtb UDP-galactopyranose mutase inhibition. 320,000 compounds, 0.06% hits. P9WIQ1. inhibition, % at 10 µM. purified UGM, fluorescence polarization probe displacement; in the data active = inhibition above about 10%, passing the limit was not always enough
SSB-PriA inh = K. pneumoniae PriA-SSBct interaction inhibition; AlphaScreen SSBct-PriA binding, biotinylated peptide; inhibition, % at 33 µM; 430,000 compounds, 0.6% hits; AID 1272365; in the data active = inhibition mostly above about 37%, no sharp cut-off; inactive = mostly below about 20%;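 also: plate controls were negative control peptide for no effect and reference peptide for full effect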
Mtb bLac sens = beta-lactam sensitization of Mtb H37Rv | M. tuberculosis H37Rv growth with meropenem, percent inhibition | inhibition, % at 25 µM | 330,000 compounds, 0.27% hits; call rule not given here;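 also: growth measured after seven days incubation then overnight dye step; 0% = bacteria only wells and 100% = bacteria with antibiotic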
Rv3671c protease = inhibitors of M. tuberculosis serine protease Rv3671c | inhibition, % at 5.96 µM | 320,000 compounds, 0.048% hits | AID 2606; in the data active = inhibition above about 38%;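 also: extracellular domain of Rv3671c used as enzyme; 0% = enzyme with DMSO and 100% = no enzyme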
* marks the source's active call; other numbers are inactive results; i = inactive; ? = inconclusive; · = no result given; + = active, no number. Rows were chosen to be rich in hits. Some 3.2% of all compounds tested hit in one or more screens of this group.

SMILES	GDH-TPI counter	Mtb FBA inh	Mtb UGM inh	SSB-PriA inh	Mtb bLac sens	Rv3671c protease
COCCN1C=C(C(=O)OC)C(c2ccccc2C(F)(F)F)C(C(=O)OC)=C1	9	155*	1	-13	?	5
O=C(Nc1cccnc1)c1cc2c(ccc3ccccc32)o1	32*	0	-3	3	-2	-30
CC(=O)Nc1ccc(SCc2c(F)cccc2Cl)nn1	·	·	·	-5	·	·
CCOC(=O)Cc1csc(NC(=O)NC2CC(=O)N(c3ccc4c(c3)OCCO4)C2)n1 (stereo not given)	·	·	·	-12	·	·
CCN(CC)CCN(C(=O)c1ccc(S(=O)(=O)N2CC(C)OC(C)C2)cc1)c1nc2c(OC)cccc2s1 (stereo not given)	·	·	·	-4	·	·
O=C(Oc1ccccc1)Oc1ccc(N(C(=O)Oc2ccccc2)S(=O)(=O)c2cccs2)cc1	·	·	·	-1	·	·
O=C(CN1C(=O)S/C(=C\C=C\c2ccccc2)C1=O)Nc1ccccc1C(=O)O	35*	-2	-2	-2	1	-20
O=C(N/N=C/c1ccccn1)c1sc2ccccc2c1Cl	35*	-7	2	i	85	8
CC1CCN(c2c([N+](=O)[O-])nn(-c3ccc4c(c3)OCCO4)[n+]2[O-])CC1	9	-2	0	40*	8	3
CCCN1CCCc2cc(CCNC(=O)C(C)(C)C)ccc21	·	·	·	51*	·	·
O=C(Nc1ccccc1)c1ccc(-c2ccccc2)s1	-9	-1	1	-2	-1	-1
CC(C)(C)OC(=O)N/N=C/c1ccc(N2CCOCC2)s1	35*	-3	-1	·	-10	-4
Brc1ccc(CSc2nccn2-c2ccccc2)cc1	8	4	4	59*	16	2
O=C(Nc1cccc(F)c1)C1CCN(c2ccc(-n3cccn3)nn2)CC1	·	·	·	1	·	·
CCOc1ccccc1NC(=O)c1ccc2c(c1)C(=O)N(CC)C2=O	0	3	1	100*	-5	-3
O=c1cc(C(F)(F)F)c2cc3c4c(c2o1)CCCN4CCC3	1	13	1	-82	3	27
CS(=O)(=O)c1ccc(C(=O)Nc2ccc(F)cc2F)cc1	·	·	·	-23	·	·
CC(NC(=O)/C(C#N)=C/c1ccc(C(=O)O)cc1)c1ccccc1 (stereo not given)	38*	-4	0	-5	0	2
O=C(Oc1coc(CSc2nnc(NC(=O)C3CC3)s2)cc1=O)c1cc2ccccc2oc1=O	·	·	·	-2	·	·
Cc1cccn2c(=O)c3cc(C(=O)NCC4CCCO4)c(=N)n(CC4CCCO4)c3nc12 (stereo not given)	6	+	2	0	-10	-1
Cc1ccc(-n2nc(C)c(Sc3ccccc3[N+](=O)[O-])c2N)cc1	12	-1	0	39*	15	0
CCCCOc1ccc(C(=O)N2CCC(c3nc4ccccc4[nH]3)CC2)cc1	·	·	·	91*	·	·
Oc1cc(-c2cccnc2)cc2cccnc12	5	-1	4	54*	100	-9
COC(=O)c1[nH]c(C)c(C(O)=C2C(=O)C(=O)N(CCN3CCOCC3)C2c2ccco2)c1C (stereo not given)	·	·	·	-5	·	·
CCC(=O)NCCn1ccc2ccccc21	-3	0	1	-1	-9	2
SMILES	GDH-TPI counter	Mtb FBA inh	Mtb UGM inh	SSB-PriA inh	Mtb bLac sens	Rv3671c protease
CCOC(=O)C(=CNc1cc(C)ccc1[N+](=O)[O-])C(=O)OCC	10	-3	0	-2	3	-6
c1ccc(OC2CC3CCC(C2)N3)nc1 (stereo not given)	·	·	·	96*	·	·
Cc1ncc(CO)c(C=NNc2cccc(Cl)n2)c1O	·	·	·	-2	·	·
NC(=NOC(=O)c1cc(Br)ccc1Cl)c1ccccn1	·	·	·	-23	·	·
CC1(C)CC(NC(=O)c2coc(=O)c(Br)c2)CC(C)(C)N1	26	60*	0	-17	-9	3
CN(C)C(=O)COc1ccc2ccc(=O)oc2c1	7	23	2	-15	3	4
Cc1ccc(C(=O)N/C(=C/c2ccc(-c3cccc([N+](=O)[O-])c3)o2)C(=O)NC(C)C)cc1	49*	-3	2	3	65	2
O=C(O)c1ccc(NN=Cc2c(F)cccc2Cl)cc1	·	·	·	-7	·	·
O=C(Nc1nc(-c2ccccn2)cs1)NC1CCCC1	·	·	·	130*	·	·
COC(=O)c1cc2c(=O)n3ccccc3nc2n(Cc2cccnc2)c1=N	·	·	-3	-14	3	2
Cc1ccc(Cn2cnc3c(cnn3CCNC(=O)C3CCN(S(C)(=O)=O)CC3)c2=O)cc1	·	·	·	-6	·	·
Cc1nc2ccccn2c(=O)c1NC(=O)c1cccc2ccccc12	31*	0	0	6	-20	16

Screening results deposited in PubChem by several laboratories.
